Where a chain is given by its changes, count along the chain named.

These results are taken from PMC8384837, “Expanding the binding specificity for RNA recognition by a PUF domain”.

Test in all cases: yeast three-hybrid, YBZ-1, SC-Leu-His + 0.5 mM 3-AT, 4 days
Common to all, as to settings: tags: N-Gal4 AD-HA kept; label: inside an RPR1-promoter hybrid RNA with tandem MS2 sites; ssRNA

One test deals with T1, PUM1 PUF domain R6-CFN (Homo sapiens, UniProt Q14671 828-1176, N1043C;Y1044F;Q1047N).
T1 sequence: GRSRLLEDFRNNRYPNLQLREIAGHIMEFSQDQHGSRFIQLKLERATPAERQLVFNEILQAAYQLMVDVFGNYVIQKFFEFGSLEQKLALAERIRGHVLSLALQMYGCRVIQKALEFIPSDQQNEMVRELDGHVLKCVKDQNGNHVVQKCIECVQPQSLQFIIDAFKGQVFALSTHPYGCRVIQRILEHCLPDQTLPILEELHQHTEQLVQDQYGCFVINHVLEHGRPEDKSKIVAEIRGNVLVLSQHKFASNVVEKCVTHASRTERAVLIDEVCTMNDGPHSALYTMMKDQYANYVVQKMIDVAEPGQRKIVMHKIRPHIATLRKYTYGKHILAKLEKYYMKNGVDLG
The method in brief:
(§1)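 A centromeric plasmid in strain YBZ-1 co-expressed Pumilio-1 PUF domain libraries, randomized at the three base-contacting residues of each repeat, with matching RNA elements; the strain carries a LexA–MS2 coat fusion and a HIS3 reporter. After four days on SC-Leu (input) or SC-Leu-His + 0.5 mM 3-AT (selection), the repeat regions were PCR-amplified and Illumina-sequenced. The interaction score is the log change in variant frequency from input to selection, using log2 and a pseudocount of 1 where absent.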

For a further test, the target named is PUM1 PUF domain R1-RCC (Homo sapiens, UniProt Q14671 828-1176, S863R;R864C;Q867C). The method in brief:
as §1

In a further test the target is PUM1 PUF domain R1-VRR (Homo sapiens, UniProt Q14671 828-1176, S863V;Q867R). The method in brief: as §1
The next test concerns the target PUM1 PUF domain R1-KCN (Homo sapiens, UniProt Q14671 828-1176, S863K;R864C;Q867N). The method, boiled down: as §1
The target in the next test is PUM1 PUF domain R7-SRR (Homo sapiens, UniProt Q14671 828-1176, N1080R;E1083R). The method in brief:
as §1

A further test has as its target PUM1 PUF domain R7-ERK (Homo sapiens, UniProt Q14671 828-1176, S1079E;N1080R;E1083K). The method in brief: as §1
The next test deals with PUM1 PUF domain R7-KHS (Homo sapiens, UniProt Q14671 828-1176, S1079K;N1080H;E1083S). The method in brief:
as §1

The target of a further test is PUM1 PUF domain R4-NNL (Homo sapiens, UniProt Q14671 828-1176, H972N;Q975L). The method, boiled down:
as §1

The target in the next test is T2, PUM1 PUF domain R6-CWC (Homo sapiens, UniProt Q14671 828-1176, N1043C;Y1044W;Q1047C).
T2 sequence: T1 sequence with F217W, N220C
The method in brief:
as §1

For a further test, the target named is PUM1 PUF domain R8-CFR (Homo sapiens, UniProt Q14671 828-1176, N1122C;Y1123F;Q1126R). The method, boiled down:
as §1

For the next test, the target named is PUM1 PUF domain R8-PYW (Homo sapiens, UniProt Q14671 828-1176, N1122P;Q1126W). The method in brief: as §1
The target of a further test is PUM1 PUF domain R8-TRK (Homo sapiens, UniProt Q14671 828-1176, N1122T;Y1123R;Q1126K). The method, boiled down:
as §1

The next test concerns the target PUM1 PUF domain R5-SLC (Homo sapiens, UniProt Q14671 828-1176, C1007S;R1008L;Q1011C). The method in brief: as §1
A further test concerns the target T3, PUM1 PUF domain R6-RRE (Homo sapiens, UniProt Q14671 828-1176, N1043R;Y1044R;Q1047E).
T3 sequence: T1 sequence with C216R, F217R, N220E
The method in brief:
as §1

The target of the next test is PUM1 PUF domain R4-NNC (Homo sapiens, UniProt Q14671 828-1176, H972N;Q975C). The method in brief:
as §1

The next test concerns the target PUM1 PUF domain R5-DRD (Homo sapiens, UniProt Q14671 828-1176, C1007D;Q1011D). The method, boiled down:
as §1

The next test concerns the target PUM1 PUF domain R3-LNS (Homo sapiens, UniProt Q14671 828-1176, C935L;R936N;Q939S). The method, boiled down: as §1
A further test concerns the target PUM1 PUF domain R5-RLQ (Homo sapiens, UniProt Q14671 828-1176, C1007R;R1008L). The method in brief: as §1

In the case of “GGCUAGAACUAGUGGAUCCCCCGGCGCCCGGCGGCUCGAGCCCGGGUAAGUGAAAAUAGUCUGCAUGCCGCCGGGCGCCAUGCCUGCAGGUCGACUCUAGAAAACAUG”, the binding signal with PUM1 PUF domain R6-CFN was 5.35 log2 enrichment (interaction score).

Regarding “GGCUAGAACUAGUGGAUCCCCCGGCGCCCGGCGGCUCGAGCCCGGGUAAGUGUAAAUUGUCUGCAUGCCGCCGGGCGCCAUGCCUGCAGGUCGACUCUAGAAAACAUG”, the binding signal in the test with PUM1 PUF domain R1-RCC is 2.58 log2 enrichment (interaction score); with PUM1 PUF domain R1-VRR it was 1.88 log2 enrichment (interaction score); with PUM1 PUF domain R1-KCN it was 3.67 log2 enrichment (interaction score).

Consider “GGCUAGAACUAGUGGAUCCCCCGGCGCCCGGCGGCUCGAGCCCGGGUAAGUGUAAAUGGUCUGCAUGCCGCCGGGCGCCAUGCCUGCAGGUCGACUCUAGAAAACAUG”, for which the binding signal in the test with PUM1 PUF domain R1-RCC was 2.4 log2 enrichment (interaction score).

For the sequence “GGCUAGAACUAGUGGAUCCCCCGGCGCCCGGCGGCUCGAGCCCGGGUAAGUUUAAAUAGUCUGCAUGCCGCCGGGCGCCAUGCCUGCAGGUCGACUCUAGAAAACAUG”, the binding signal in the test with PUM1 PUF domain R7-SRR is 2.68 log2 enrichment (interaction score).

Regarding “GGCUAGAACUAGUGGAUCCCCCGGCGCCCGGCGGCUCGAGCCCGGGUAAGUCUAAAUAGUCUGCAUGCCGCCGGGCGCCAUGCCUGCAGGUCGACUCUAGAAAACAUG”, the results for the binding signal with PUM1 PUF domain R7-SRR, with PUM1 PUF domain R7-ERK and with PUM1 PUF domain R7-KHS were 2.92 log2 enrichment (interaction score), 5.87 log2 enrichment (interaction score) and 3.33 log2 enrichment (interaction score), respectively.

Regarding “GGCUAGAACUAGUGGAUCCCCCGGCGCCCGGCGGCUCGAGCCCGGGUAAGUGUAAAUAGUCUGCAUGCCGCCGGGCGCCAUGCCUGCAGGUCGACUCUAGAAAACAUG”, the binding signal with PUM1 PUF domain R4-NNL is 3.79 log2 enrichment (interaction score); with PUM1 PUF domain R6-CWC, 3 log2 enrichment (interaction score); in the test with PUM1 PUF domain R8-CFR, 4.47 log2 enrichment (interaction score); with PUM1 PUF domain R8-PYW, 3.3 log2 enrichment (interaction score); in the test with PUM1 PUF domain R8-TRK, 2.15 log2 enrichment (interaction score); with PUM1 PUF domain R5-SLC it was 0.65 log2 enrichment (interaction score). Also, the binding signal was 4.26 log2 enrichment (interaction score) in the test with PUM1 PUF domain R6-RRE and 2.42 log2 enrichment (interaction score) with PUM1 PUF domain R4-NNC.

Take “GGCUAGAACUAGUGGAUCCCCCGGCGCCCGGCGGCUCGAGCCCGGGUAAGUGUAUAUAGUCUGCAUGCCGCCGGGCGCCAUGCCUGCAGGUCGACUCUAGAAAACAUG”: the values for the binding signal in the test with PUM1 PUF domain R4-NNL and with PUM1 PUF domain R4-NNC were 3 log2 enrichment (interaction score) and 3.85 log2 enrichment (interaction score), respectively.

“GGCUAGAACUAGUGGAUCCCCCGGCGCCCGGCGGCUCGAGCCCGGGUAAGUAUAAAUAGUCUGCAUGCCGCCGGGCGCCAUGCCUGCAGGUCGACUCUAGAAAACAUG”: the binding signal with PUM1 PUF domain R7-KHS is 2.08 log2 enrichment (interaction score).

“GGCUAGAACUAGUGGAUCCCCCGGCGCCCGGCGGCUCGAGCCCGGGUAAGUGUAAAUCGUCUGCAUGCCGCCGGGCGCCAUGCCUGCAGGUCGACUCUAGAAAACAUG”: the binding signal with PUM1 PUF domain R1-VRR is 2.85 log2 enrichment (interaction score).

“GGCUAGAACUAGUGGAUCCCCCGGCGCCCGGCGGCUCGAGCCCGGGUAAGCGUAAAUAGUCUGCAUGCCGCCGGGCGCCAUGCCUGCAGGUCGACUCUAGAAAACAUG”: the binding signal with PUM1 PUF domain R8-CFR is 4.3 log2 enrichment (interaction score); with PUM1 PUF domain R8-TRK, 3.25 log2 enrichment (interaction score).

Take “GGCUAGAACUAGUGGAUCCCCCGGCGCCCGGCGGCUCGAGCCCGGGUAAGUGUGAAUAGUCUGCAUGCCGCCGGGCGCCAUGCCUGCAGGUCGACUCUAGAAAACAUG”: the values for the binding signal in the test with PUM1 PUF domain R5-DRD and with PUM1 PUF domain R5-SLC were 4.33 log2 enrichment (interaction score) and 2.98 log2 enrichment (interaction score), respectively.

With “GGCUAGAACUAGUGGAUCCCCCGGCGCCCGGCGGCUCGAGCCCGGGUAAGUGUAAGUAGUCUGCAUGCCGCCGGGCGCCAUGCCUGCAGGUCGACUCUAGAAAACAUG”, the binding signal in the test with PUM1 PUF domain R3-LNS is 4.27 log2 enrichment (interaction score).

In the case of “GGCUAGAACUAGUGGAUCCCCCGGCGCCCGGCGGCUCGAGCCCGGGUAAGUGUAAUUAGUCUGCAUGCCGCCGGGCGCCAUGCCUGCAGGUCGACUCUAGAAAACAUG”, the binding signal in the test with PUM1 PUF domain R3-LNS was 3.52 log2 enrichment (interaction score).

As for “GGCUAGAACUAGUGGAUCCCCCGGCGCCCGGCGGCUCGAGCCCGGGUAAGUGUUAAUAGUCUGCAUGCCGCCGGGCGCCAUGCCUGCAGGUCGACUCUAGAAAACAUG”, the binding signal with PUM1 PUF domain R5-RLQ was 1.58 log2 enrichment (interaction score).

Turning to “GGCUAGAACUAGUGGAUCCCCCGGCGCCCGGCGGCUCGAGCCCGGGUAAGUGUCAAUAGUCUGCAUGCCGCCGGGCGCCAUGCCUGCAGGUCGACUCUAGAAAACAUG”, the binding signal with PUM1 PUF domain R5-RLQ was 2.19 log2 enrichment (interaction score).
